Some test systems named below: HCT-15 colon; HT29 colon; SNB-75 CNS; SNB-19 CNS; U251 CNS; PC-3 prostate; SK-MEL-5 melanoma; UACC-62 melanoma; LOX IMVI melanoma; SK-MEL-28 melanoma; SK-MEL-2 melanoma; EKVX NSCLC; SN12C renal; UO-31 renal; ACHN renal; CAKI-1 renal; A498 renal; CCRF-CEM leukemia; MOLT-4 leukemia.
Common to all, as to test: NCI-60 one-dose screen, 48 h (100 = growth as untreated, 0 = no growth, -100 = all killed)
Conditions in all cases: 10 µM unless noted

The structures appear in SMILES notation. This is part of a sample that, as a whole, favours compounds with a hit. Of some 83,000 tested, about 20% had one in any assay.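 48-hour exposure, single concentration, 96-well plates; percent growth endpoint where 0 means no net growth. Active: below 10.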 Unmarked numbers belong to inactive results. Calls of active or inactive are those of the source.

Take `C[C@H]1c2cccc(O)c2C(O)=C2C(=O)[C@]3(O)C(O)=C(C(N)=O)C(=O)[C@@H](N(C)C)[C@@H]3[C@@H](O)[C@@H]21`: the growth in the test with HCT-15 colon is 31.2%; with HT29 colon, 39.6%; in the test with SNB-75 CNS, 47.3%; in the test with SNB-19 CNS, 69.9%; in the test on U251 CNS it was 33.1%; in the test with PC-3 prostate it was 42.3%. Also, the growth in the test with SK-MEL-5 melanoma was 9.29% (active); with UACC-62 melanoma, 34.1%; in the test with LOX IMVI melanoma it was 31.5%; in the test on SK-MEL-28 melanoma it was 65.4%; with SK-MEL-2 melanoma, 56.1%; in the test with EKVX NSCLC, 46.7%. For the same compound, the growth was 53.6% with SN12C renal; 32.6% with UO-31 renal; 27.1% in the test on ACHN renal; 14% in the test on CAKI-1 renal; 59.9% in the test on A498 renal; 39.1% in the test on CCRF-CEM leukemia. Further, in the test on MOLT-4 leukemia, the growth is 51.5%.

Regarding `CSc1nc(Nc2ccc(S(=O)(=O)Nc3ccon3)cc2)c(C#N)c(-c2ccc(Cl)cc2)n1`, the growth with HCT-15 colon is 87.9%; with HT29 colon, 101%; in the test on SNB-75 CNS, 102%; in the test on SNB-19 CNS, 101%; with U251 CNS, 88.2%; in the test with PC-3 prostate, 109%. Moreover, the growth with SK-MEL-5 melanoma was 97.4%; in the test with UACC-62 melanoma it was 107%; in the test on LOX IMVI melanoma, 62.3%; in the test on SK-MEL-28 melanoma, 118%; in the test on SK-MEL-2 melanoma, 99.3%; with EKVX NSCLC it was 98.5%. Besides, the growth in the test with SN12C renal was 108%; in the test on UO-31 renal it was 86%; with ACHN renal, 90.2%; in the test on CAKI-1 renal, 102%; with A498 renal it was 93.3%; in the test with CCRF-CEM leukemia, 6.79% (active). In addition, the growth in the test on MOLT-4 leukemia is -20.8% (active).

As to `O[N+]1=CC=CCC1=S.On1ccccc1=S.[Zn]`, the growth in the test on HCT-15 colon was -57% (active); in the test with HT29 colon, -47.5% (active); in the test with SNB-75 CNS, -75.3% (active); in the test on SNB-19 CNS it was -93% (active); in the test with U251 CNS it was -86.8% (active); in the test with PC-3 prostate it was -50.8% (active). In addition, the growth with SK-MEL-5 melanoma was -93.5% (active); with UACC-62 melanoma, -78.3% (active); in the test on LOX IMVI melanoma it was -70.3% (active); with SK-MEL-28 melanoma, -87.3% (active); in the test on SK-MEL-2 melanoma, -67.8% (active); in the test with EKVX NSCLC it was -84.4% (active). Besides, the growth with SN12C renal was -82.4% (active); in the test on UO-31 renal, -97.9% (active); in the test on ACHN renal, -91.2% (active); in the test with CAKI-1 renal, -85.6% (active); with A498 renal it was -83.4% (active); with CCRF-CEM leukemia, -34.5% (active). In the test with MOLT-4 leukemia, the growth is -36.1% (active).

Consider `N#CC(C#N)C(C#N)C#N`, for which the growth is 103% with HCT-15 colon; 97% with HT29 colon; 82% in the test with SNB-75 CNS; 114% in the test on SNB-19 CNS; 93.6% with U251 CNS; 90.4% in the test on PC-3 prostate. For the same compound, the growth in the test on SK-MEL-5 melanoma is 103%; with UACC-62 melanoma it was 98.6%; in the test on LOX IMVI melanoma it was 104%; in the test with SK-MEL-28 melanoma, 110%; in the test on SK-MEL-2 melanoma, 109%; in the test on EKVX NSCLC, 99.7%. The growth with SN12C renal was 99.9%; with UO-31 renal, 89.1%; with ACHN renal, 107%; with A498 renal, 99%; in the test on CCRF-CEM leukemia, 105%; in the test on MOLT-4 leukemia it was 96.4%.

`Nc1ccn(C2O[C@H](CO)[C@@H](O)[C@@H]2O)c(=O)n1` (some centres undefined): the growth in the test with HCT-15 colon was 59.5%; in the test with HT29 colon it was 42.7%; with SNB-75 CNS it was 78.6%; with SNB-19 CNS it was 47.9%; in the test on U251 CNS, 40%; in the test on PC-3 prostate, 63.9%. Besides, the growth was 45.1% in the test with SK-MEL-5 melanoma; 22.1% in the test on UACC-62 melanoma; 19.1% in the test with LOX IMVI melanoma; 68.5% in the test on SK-MEL-28 melanoma; 88.3% in the test with SK-MEL-2 melanoma; 91.8% in the test on EKVX NSCLC. Also, the growth is 37.1% in the test on SN12C renal; 1.02% (active) in the test with UO-31 renal; 0.769% (active) with ACHN renal; 12.4% in the test with CAKI-1 renal; 6.02% (active) in the test on CCRF-CEM leukemia; 13.6% with MOLT-4 leukemia.

Regarding `CCSc1nc(-c2ccc(F)cc2)c(C#N)c(=O)[nH]1`, the growth with HCT-15 colon is 104%; with HT29 colon it was 106%; in the test on SNB-75 CNS, 93.5%; with SNB-19 CNS, 107%; in the test with U251 CNS it was 107%; in the test with PC-3 prostate, 127%. Also, the growth is 101% in the test with SK-MEL-5 melanoma; 97.5% in the test with UACC-62 melanoma; 95.4% in the test on LOX IMVI melanoma; 108% with SK-MEL-28 melanoma; 96.3% in the test with SK-MEL-2 melanoma; 105% in the test on EKVX NSCLC. Moreover, the growth was 96.2% with SN12C renal; 125% in the test on UO-31 renal; 97.1% with ACHN renal; 98.7% with CAKI-1 renal; 112% in the test with A498 renal; 102% with CCRF-CEM leukemia. For the same compound, the growth in the test on MOLT-4 leukemia was 124%.

Regarding `COc1ccc2nc(-c3ccc(Cl)cc3)cc(-c3nnc(SCC(=O)Nc4ccc(C(C)=O)cc4)n3-c3ccccc3)c2c1`, the growth is 101% with HCT-15 colon; 78.6% in the test on HT29 colon; 81% with SNB-75 CNS; 105% with SNB-19 CNS; 101% in the test with U251 CNS; 87.3% in the test with PC-3 prostate. Also, the growth is 103% with SK-MEL-5 melanoma; 97.7% in the test with UACC-62 melanoma; 105% with LOX IMVI melanoma; 107% with SK-MEL-28 melanoma; 91.5% in the test with SK-MEL-2 melanoma; 101% in the test on EKVX NSCLC. The growth is 114% with SN12C renal; 84.4% in the test on UO-31 renal; 108% in the test on ACHN renal; 100% in the test on A498 renal; 108% in the test on CCRF-CEM leukemia; 83% in the test on MOLT-4 leukemia.

Regarding `O=CN1N=C(c2ccc(Nc3ccnc4cc(Cl)ccc34)cc2)CC1c1ccc(Cl)cc1` (centres undefined), the growth with HCT-15 colon is 16.4%; with HT29 colon it was 5.55% (active); in the test with SNB-75 CNS it was 4.26% (active); in the test with SNB-19 CNS it was 44.5%; with U251 CNS it was 27.6%; with PC-3 prostate, 32.3%. Besides, the growth with SK-MEL-5 melanoma is -27.4% (active); in the test with UACC-62 melanoma, 28.7%; in the test on LOX IMVI melanoma it was 32%; in the test with SK-MEL-28 melanoma, 39.2%; in the test with SK-MEL-2 melanoma, 52.1%; in the test on EKVX NSCLC it was 40.5%. Besides, the growth is 36.1% in the test with SN12C renal; 20.6% in the test on UO-31 renal; 27.9% in the test on ACHN renal; 39.4% with CAKI-1 renal; 34.6% in the test with A498 renal; 6.48% (active) in the test on CCRF-CEM leukemia. Also, the growth in the test on MOLT-4 leukemia is 7.23% (active).

Source of the values: PubChem BioAssay (NCI).
